Results on one compound are retold here after PubChem BioAssay (NCATS).

Values without a mark were called inactive. Results filed as inconclusive are left out. The source made the active and inactive calls. Unless noted, the call rests on the fitted dose curve; in most records, active means well fitted curve in the direction sought with a large enough effect; inconclusive means small, poorly fitted or top-dose-only effect, or another doubt; inactive means no such curve, though single readings can be large; an effect the other way counts as inactive or inconclusive.

The nature of assay [1]: Cell Viability - BJ (AID 421; calls by dose curve;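 further: potency means the concentration at half of the fitted maximal effect; cells exposed to compound for 40 hours at 37 °C before readout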). To be noted: BJ fibroblast viability, qHTS. Summed up:
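Cytotoxicity as drop in intracellular ATP (CellTiter-Glo, 20 min RT) after 40 hr compound exposure of BJ fibroblasts at 37 °C. Titrations scaled between DMSO and 100 uM tamoxifen, Hill-fitted for AC50.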
On the technique in general: qHTS replaces the single test concentration by a dilution series.

A short description of assay [2]: Cell Viability - Jurkat (AID 426;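 active means dose-dependent loss of cell ATP signal giving a full or clear fitted curve, ranked by lower potency value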; further: potency means the concentration at half of the fitted maximal effect). To be noted: qHTS. Put shortly: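 Luminescent ATP read-out (CellTiter-Glo, 20 min at room temperature) after 40 hr compound exposure at 37 °C of Jurkat E6-1 cells, 5000/well. Decreased ATP taken as cytotoxicity; AC50 from standard Hill equation.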
Assay [3] can be described thus: Cell Viability - HepG2 (AID 433; calls by dose curve; further: potency means the concentration at half of the fitted maximal effect). To be noted: qHTS. Summed up:
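HepG2 cells, 1500 per well, treated 40 hr at 37 °C in complete medium; viability from intracellular ATP by CellTiter-Glo luminescence. Normalized to DMSO and 100 uM tamoxifen; AC50 from Hill fit of qHTS concentration-response.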

Assay [4] is described as follows: Cell Viability - MRC5 (AID 434; calls by dose curve;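 further: potency means the concentration at half of the fitted maximal effect; potency reflects cytotoxicity seen as loss of intracellular ATP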). To be noted: MRC5 lung fibroblast viability, qHTS. Summed up: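 Decrease in intracellular ATP, quantified by luciferase light output, reflects compound toxicity toward MRC5 cells exposed for 40 hr in complete culture medium. Concentration-response curves, scaled between DMSO and 100 uM tamoxifen, gave AC50 values.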
Assay [5] is described as follows: Cell Viability - SK-N-SH (AID 435; calls by dose curve; further: potency means the concentration at half of the fitted maximal effect). The following applies: SK-N-SH neuroblastoma cell viability qHTS. Summed up: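 SK-N-SH neuroblastoma cells (1500/well) treated 40 h at 37 °C in complete medium; viability read as cellular ATP by CellTiter-Glo luminescence. Normalized to DMSO and 100 uM tamoxifen; AC50 from Hill fits of qHTS concentration-response.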
Assay [6] is described as follows: Cell Viability - N2a (AID 540).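 Further: plate controls were DMSO alone for no effect and tamoxifen control for full effect; nearly all actives have a fitted effect of over 45% in size.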 The following applies: N2a mouse neuroblastoma cell viability; at 92.2 µM (top of the series). Put shortly:
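N2a mouse neuroblastoma, 1500 cells/well, 5 hr settle; compound 40 hr, 37 °C; CellTiter-Glo 20 min RT; luminescence; Hill-fit AC50.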

Assay [7] in a line: Cell Viability - NIH 3T3 (AID 541).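 Further: plate controls were DMSO alone for no effect and tamoxifen positive control for full effect; nearly all actives have a fitted effect of over 25% in size.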 The following applies: NIH 3T3 cell viability, qHTS; at 92.2 µM (top of the series). Put shortly: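 qHTS format; 40 hr compound exposure, 37 °C; CellTiter-Glo luminescence (cellular ATP) read-out after 20 min at RT. Decrease in ATP = cytotoxicity; AC50 from standard Hill fit.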
A short description of assay [8]: Cell Viability - HUV-EC-C (AID 542). Further: potency means the concentration at half of the fitted maximal effect; nearly all actives have a fitted effect of over 35% in size. To be noted: HUV-EC-C endothelial cell viability, qHTS. Put shortly: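 Luminescent ATP read-out (CellTiter-Glo, 20 min room temperature) after 40 hr compound treatment of HUV-EC-C cells at 37 °C. Concentration-response data fitted with the standard Hill equation to give AC50; tamoxifen and doxorubicin served as positive controls.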

A short description of assay [9]: Cell Viability - H-4-II-E (AID 543). Further: potency means the concentration at half of the fitted maximal effect; nearly all actives have a fitted effect of over 35% in size. To be noted: H-4-II-E rat hepatoma viability. Put shortly: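 qHTS, rat hepatoma H-4-II-E, 1500 cells/well; 40 hr compound exposure, 37 °C; CellTiter-Glo ATP luminescence after 20 min RT; AC50 by standard Hill fit.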
The nature of assay [10]: Cell Viability - SH-SY5Y (AID 544). Further: potency means the concentration at half of the fitted maximal effect; nearly all actives have a fitted effect of over 55% in size. The following applies: SH-SY5Y neuroblastoma cell viability. Summed up:
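SH-SY5Y, 1500 cells/well, 5 hr pre-incubation 37 °C; cpd 40 hr 37 °C; CellTiter-Glo 20 min RT; luminescence (ATP) read. qHTS concentration-response, Hill fit → AC50. Tamoxifen, doxorubicin as positive controls.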

Assay [11] can be described thus: Cell Viability - Renal Proximal Tubule (AID 545).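 Further: 0% = DMSO only and -100% = 100 µM tamoxifen; nearly all actives have a fitted effect of over 40% in size.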 The following applies: renal proximal tubule cells viability, primary cells of rat origin; at 91.7 µM (top of the series). Put shortly: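 Rat renal proximal tubule primary cells, 1000/well, exposed to compounds for 40 hr at 37 °C in complete medium; cellular ATP read by CellTiter-Glo luminescence. AC50 from concentration-response fitted with standard Hill equation.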

The nature of assay [12]: Cell Viability - Mesenchymal (AID 546).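 Further: potency means the concentration at half of the fitted maximal effect; cells exposed to compound for 40 hours before reading.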 The following applies: mesenchymal cells viability, qHTS. Summed up:
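In this qHTS cytotoxicity format, glomerulus-derived human mesenchymal kidney cells received compound for 40 hr, then luciferase-based ATP quantitation. Concentration-response data were fitted with the Hill equation.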

Assay [13] is described as follows: Cellular Toxicity (caspase-3) HepG2 (AID 654).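 Further: cells exposed to compound for 16 hours before reading; 0% = DMSO alone and 100% = caspase signal from 100 µM tamoxifen.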 Put shortly:
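Luminescent Caspase-Glo 3/7 readout after 16 hr compound exposure of human hepatocellular carcinoma HepG2 cells at 37 °C; qHTS concentration-response, normalized DMSO = 0%, 100 uM tamoxifen = 100%; AC50 by standard Hill equation.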

A short description of assay [14]: Cellular Toxicity (caspase-3) Jurkat (AID 655).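 Further: cells exposed to compound for 16 h at 37 °C before reading.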 Summed up:
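Jurkat cells (5000/well) in complete medium exposed 16 h at 37 C; caspase-3/7 activity read by Caspase-Glo luminescence after 20 min at room temperature. Normalized to DMSO and 100 uM tamoxifen; AC50 from Hill fits.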

Assay [15] in a line: Cellular Toxicity (caspase-3) HUV-EC-C (AID 656).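 Further: 0% = DMSO basal and 100% = 100 µM tamoxifen.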 Summed up: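 HUV-EC-C cells (1000/well) in complete medium, compound-treated 16 h at 37 °C; caspase-3/7 activity read by Caspase-Glo 3/7 luminescence. Normalized to DMSO (basal) and 100 uM tamoxifen (100%); AC50 from Hill-equation concentration-response fits.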
A short description of assay [16]: Cellular Toxicity (caspase-3) SHSY5Y (AID 657). Put shortly:
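SH-SY5Y human neuroblastoma cells, 1500/well, exposed to compound for 16 hours at 37 °C in complete medium. Caspase-3/7 activity read by Caspase-Glo luminescence after 1 hr at room temperature, normalized to DMSO and 10 uM staurosporine; AC50 from Hill fit.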

Assay [17] is described as follows: Cellular Toxicity (caspase-3) BJ (AID 658).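 Further: 0% = DMSO basal and 100% = 10 µM staurosporine.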 Summed up: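 Plated BJ cells (1000/well) rested 5 hr, received compound for 16 hr at 37 °C, then Caspase-Glo 3/7 reagent for 1 hr at room temperature before luminescence reading.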
Assay [18] can be described thus: Cellular Toxicity (caspase-3) MRC-5 (AID 659).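 Further: 0% = DMSO basal and 100% = 10 µM staurosporine.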 Summed up: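 Apoptosis readout in MRC-5 cells: luciferase light generated after caspase 3/7 cleaves a peptide-aminoluciferin substrate, measured post 16 hr compound incubation at 37 °C.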
Assay [19] can be described thus: Cellular Toxicity (caspase-3) Mesangial (AID 660).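 Further: cells exposed to compound for 16 h before the caspase read.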 Summed up: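 Luminescent Caspase-Glo 3/7 readout (aminoluciferin substrate cleavage, 20 min RT) after 16 h compound exposure at 37 °C of normal human mesangial cells. Signal increase normalized between DMSO basal and 100 uM tamoxifen; Hill-equation AC50.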

In the case of `O=C1c2c(O)ccc([N+](=O)[O-])c2C(=O)c2c([N+](=O)[O-])ccc(O)c21`, the Potency in assay [1] was 28.5 µM (active); in assay [2], 25.8 µM (active); in assay [3], 27.4 µM (active); in assay [4] it was 30.1 µM (active); in assay [5] it was 28.8 µM (active); in [8], 31.6 µM (active). For the same compound, the Potency in assay [9] is 31.6 µM (active); in [10], 25.1 µM (active); in assay [12] it was 31.6 µM (active). Moreover, the results for the activity change, negative = cytotoxicity in assay [6], in assay [7] and in assay [11] were -111% (active), -139% (active) and -107% (active), respectively. For the same compound, the compound was classed as inactive in assay [13], in [14], in assay [15], in assay [16], in assay [17] and in assay [18]. Also, in assay [19], the outcome was inactive.
